From paper PMC7862700, “An all-to-all approach to the identification of sequence-specific readers for epigenetic DNA modifications on cytosine” come the findings set out here.

The assay concerns the target T1, ETV7 (Homo sapiens, UniProt Q9Y603 1-341).
T1 sequence: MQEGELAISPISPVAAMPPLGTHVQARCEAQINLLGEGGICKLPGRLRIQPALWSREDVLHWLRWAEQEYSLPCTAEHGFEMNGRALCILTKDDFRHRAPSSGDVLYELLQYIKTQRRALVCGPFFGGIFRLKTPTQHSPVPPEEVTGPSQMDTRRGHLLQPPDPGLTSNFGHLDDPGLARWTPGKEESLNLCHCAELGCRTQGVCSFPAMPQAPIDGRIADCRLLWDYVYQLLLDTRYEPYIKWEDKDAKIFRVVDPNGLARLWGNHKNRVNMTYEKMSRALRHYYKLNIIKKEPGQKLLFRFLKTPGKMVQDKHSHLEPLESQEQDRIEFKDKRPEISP
Description: DAPPL (digital affinity profiling via proximity ligation, sequencing); 10 mM Tris-HCl pH 7.5, 50 mM NaCl, 1 mM DTT, 4% glycerol, room temperature, 30 min; GST-TFs on glutathione beads, 16-mer random dsDNA library, 0.1% formaldehyde crosslink after washing; high values mean tight binding. Particulars: protein: recombinant; tags: N-terminal GST; dsDNA, one strand shown. Put shortly: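 Binding signal is defined as a hexamer's read frequency for one factor over its frequency for the tag-only sample. To obtain reads, GST-fused human transcription factors were expressed in yeast, captured on glutathione beads, barcoded with DNA and pooled with that sample. Pools met 200 nmole of a 16-mer random double-stranded DNA library in Tris/NaCl/DTT/glycerol buffer for 30 min at room temperature before washing, 0.1% formaldehyde crosslinking, proximity ligation (BsaI/T4 ligase, 1 h, 37 °C), PCR and Illumina NextSeq500 sequencing.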
GCTCTA: the binding signal is 1.19 fold enrichment (6-mer frequency, TF over GST control).
Turning to TCCGGT, the binding signal was 3.35 fold enrichment (6-mer frequency, TF over GST control).
In the case of ATTTTG, the binding signal was 1.14 fold enrichment (6-mer frequency, TF over GST control).
The value for CCCCTC was 1.24 fold enrichment (6-mer frequency, TF over GST control); that for ATGTTA was 1.23 fold enrichment (6-mer frequency, TF over GST control).
The value for TTGGTG was 1.15 fold enrichment (6-mer frequency, TF over GST control).
To TCCTCC belongs 1.44 fold enrichment (6-mer frequency, TF over GST control); to TTTCGA, 1.29 fold enrichment (6-mer frequency, TF over GST control).
On to CAAAAA, for which the binding signal is 1.1 fold enrichment (6-mer frequency, TF over GST control).
The value for TGCTTC was 2.13 fold enrichment (6-mer frequency, TF over GST control); that for TCACTC was 1.2 fold enrichment (6-mer frequency, TF over GST control); that for ATACAA was 1.14 fold enrichment (6-mer frequency, TF over GST control).
The value for TTTTGG was 1.43 fold enrichment (6-mer frequency, TF over GST control).
For the sequence TAACTG, the binding signal is 1.28 fold enrichment (6-mer frequency, TF over GST control).
Turning to CAATCT, the binding signal was 1.25 fold enrichment (6-mer frequency, TF over GST control).
The value for ATTATT was 1.25 fold enrichment (6-mer frequency, TF over GST control); that for AGTGCT was 1.37 fold enrichment (6-mer frequency, TF over GST control).
The value for TGGATG was 1.68 fold enrichment (6-mer frequency, TF over GST control); that for TAATCT was 1.5 fold enrichment (6-mer frequency, TF over GST control).
The value for TGCTCC was 1.63 fold enrichment (6-mer frequency, TF over GST control); that for CTGGTT was 1.28 fold enrichment (6-mer frequency, TF over GST control).
Take AATTAC: the binding signal is 1.36 fold enrichment (6-mer frequency, TF over GST control).
To TTAAGG belongs 1.12 fold enrichment (6-mer frequency, TF over GST control).
The value for ACTACG was 1.4 fold enrichment (6-mer frequency, TF over GST control); that for CTATGC was 1.42 fold enrichment (6-mer frequency, TF over GST control); that for TCATCC was 1.24 fold enrichment (6-mer frequency, TF over GST control).
For the sequence GTATCT, the binding signal was 1.14 fold enrichment (6-mer frequency, TF over GST control).
Regarding TCATTT, the binding signal was 1.37 fold enrichment (6-mer frequency, TF over GST control).
To CTCTCT belongs 1.56 fold enrichment (6-mer frequency, TF over GST control); to AAGTTA, 1.21 fold enrichment (6-mer frequency, TF over GST control).
ATCACC: the binding signal is 1 fold enrichment (6-mer frequency, TF over GST control).
To ATCCTT belongs 1.49 fold enrichment (6-mer frequency, TF over GST control); to GGTATT, 1.24 fold enrichment (6-mer frequency, TF over GST control).
The value for CATATA was 1.1 fold enrichment (6-mer frequency, TF over GST control).
On to TACCTC, for which the binding signal was 1.19 fold enrichment (6-mer frequency, TF over GST control).
To ACGAAT belongs 1.23 fold enrichment (6-mer frequency, TF over GST control); to AATTGC, 1.38 fold enrichment (6-mer frequency, TF over GST control); to TTAAAG, 1.21 fold enrichment (6-mer frequency, TF over GST control).
To CTATTC belongs 1.34 fold enrichment (6-mer frequency, TF over GST control); to TTTTGT, 1.22 fold enrichment (6-mer frequency, TF over GST control).
